Compound activity from PubChem.
HTT cytoprotect = cytoprotection in Huntington HTT-Q103 PC12 cell model; PC12 HTT-Q103 induced, cytoprotection, ATP luminescence, 40 h; Potency, µM (titrated, usually from 56.4 µM), for the others: cytoprotection (ATP increase), actives largely listed as activators; hit rate 0.14% among 230,000; AID 1471; active = well fitted curve in the direction sought with a large enough effect; inconclusive = small, poorly fitted or top-dose-only effect, or another doubt; inactive = no such curve, though single readings can be large; an effect the other way counts as inactive or inconclusive; note: % of control where 0% means no effect; nearly all actives have a fitted effect of over 45% in size
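Compounds added alongside 100 nM tebufenozide, which induces toxic Q103 huntingtin exon 1-GFP in stable PC12 cells; surviving cells quantified by luminescent ATP measurement. Medium: phenol red-free DMEM, 5% equine and 5% calf serum.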
ALDH1A1 inh = blocks purified human ALDH1A1 activity; AID 1030; Purified ALDH1A1, NADH fluorescence, propionaldehyde substrate; Potency, µM (series often up to 75.3 µM), without a hit: at the highest dose activity, negative = inhibition, usual class: inhibitors; hit rate 7.3% among 220,000;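 note: plate controls were no enzyme wells and a reference inhibitor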
HPGD block = inhibitors of human 15-hydroxyprostaglandin dehydrogenase (HPGD); Potency, µM, without a hit: at the top dose activity change, negative = inhibition, most hits filed as inhibitors; purified HPGD, NADH fluorescence kinetic, PGE2 substrate; AID 894; hit rate 4.3% among 150,000; P15428; note: % is set by controls: 0 for no effect and ±100 for the full control effect
Target sequence (P15428 whole entry, looked up): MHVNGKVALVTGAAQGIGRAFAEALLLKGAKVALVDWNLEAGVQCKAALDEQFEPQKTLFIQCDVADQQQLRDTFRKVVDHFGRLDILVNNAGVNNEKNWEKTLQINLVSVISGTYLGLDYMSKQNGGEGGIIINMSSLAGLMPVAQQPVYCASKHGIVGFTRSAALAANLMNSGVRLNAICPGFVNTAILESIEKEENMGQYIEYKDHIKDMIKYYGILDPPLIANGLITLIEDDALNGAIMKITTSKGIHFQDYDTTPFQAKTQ
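NADH formation kinetics: reaction with 30 uM PGE2 and 1 mM NAD+ (final), 20 nM enzyme, Tris-HCl pH 8 with Tween 20, after 15 min compound preincubation at room temperature. Fluorescence change, last versus first of five reads.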
Lamin A splicing = modulators of lamin A splicing. Potency, µM (top dose mostly 46.1 µM), for inactives: top-dose ratio change, negative = inhibition, hits mostly inhibitors. hit rate 0.01% among 200,000. HeLa LMNA splicing GFP/RFP minigene ratio, 48 h; active = well fitted inhibition curve with a large enough effect in the signal ratio, with a control signal flat, not every such curve was filed as active; inconclusive = small, poorly fitted or top-dose-only effect, or effect the other way, or a change in a side signal; the % refers to the signal ratio; note: % is set by controls: 0 for no effect and ±100 for the full control effect
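S3 HeLa cells stably expressing lamin A-EGFP splicing minigene plus DsRed2, 600 cells/well, 48 h compound exposure at 37C. Laser-scanning cytometry; analysed as GFP (500-530 nm)/RFP (575-640 nm) total intensity ratio; 0.5% DMSO vehicle.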
HttQ103 aggreg = reduces HttQ103-GFP aggregates in PC12 cells. PC12 HttQ103-GFP aggregates, Acumen cytometry, 40 h. AID 1688. Potency, µM (series often up to 46.1 µM), without a hit: at the top dose activity change, negative = inhibition, most hits filed as inhibitors. hit rate 1.1% among 220,000; active = well fitted curve in the direction sought with a large enough effect; inconclusive = small, poorly fitted or top-dose-only effect, or another doubt; inactive = no such curve, though single readings can be large; an effect the other way counts as inactive or inconclusive; note: % is set by controls: 0 for no effect and ±100 for the full control effect; nearly all actives have a fitted effect of over 60% in size
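Multiplexed with ATP-based cell death, this channel scores GFP aggregates in PC12 cells expressing inducible HTTex1-Q103-GFP. Induction used 100 nM tebufenozide; compounds were tested in concentration series.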
Active calls of the source: *; ? = inconclusive; / = no result shown; [ ] = remark or other dose. Shown are actives, neighbours in structure and some others; about 8.8% of the full set was active somewhere. Unless noted, calls come from the whole dose curve; as a rule, active = well fitted inhibition curve with a large enough effect (not every such curve was filed as active); inconclusive = small, poorly fitted or top-dose-only effect, or another doubt; inactive = no such curve, though single readings can be large or run the other way. Potency is the fitted concentration of half-maximal effect.

SMILES	HTT cytoprotect	ALDH1A1 inh	HPGD block	Lamin A splicing	HttQ103 aggreg
N/C(=N\OC(=O)c1ccco1)c1ccccc1	-10%[10 µM]	4%	-29%	-13%	-28%
Cc1ccnc(SCC(=O)c2cccc([N+](=O)[O-])c2)n1	1%[10 µM]	32µM*	-19%	-3%	5%
COc1cc2cc(C(=O)N3CCN(Cc4ccc5c(c4)OCO5)CC3)c(=O)oc2cc1OC	12%[10 µM]	/	/	/	-17%[9.22 µM]
CSC1=N/C(=C\c2ccccc2Cl)C(=O)N1N(C)C	9%[10 µM]	18µM*	/	/	-18%[9.22 µM]
COc1cc(/C=C2/SC(=S)N(CC3CCCO3)C2=O)ccc1O (configuration not stated)	-8%[10 µM]	0.14µM*	25µM*	-4%	18%
CCOC(=O)c1ccc(N2CCN(c3ccc(F)cc3)CC2)c(NC(=O)Nc2ccc(CC)cc2)c1	/	/	/	-25%[46 µM]	/
O=C(O)NCc1ccccc1 (tested in a mixture with another compound)	-5%[10 µM]	-3%[13.5 µM]	-5%	/	/
C[C@@]12C=Cc3occc3C1CC[C@@]13C[C@@H](CCC12)[C@@](O)(CO)C3 (some centres not stated)	-70%	1.4µM*	-5%	/	/
Cc1sc2ccccc2[n+]1CCC(=O)O	3%[10 µM]	5%[13.5 µM]	-3%	/	/
COc1cccc([C@@H]2Oc3ccc(Br)cc3C(=O)[C@H]2OC(=O)NS(=O)(=O)c2ccc(F)cc2)c1	/	?	-9%	/	/
S=C(Nc1ccccc1)Nn1cnnc1	?	6.3µM*	14µM*	-6%	0%
N#CC1=C(N)OC2=C(C(=O)CCC2)[C@]12C(=O)N(CC(N)=O)c1ccccc12	11%	9%	/	0%	5%
COc1ccc(S(=O)(=O)N(C)C)cc1NCC(=O)Nc1cccc(C#N)c1	/	20µM*	/	/	23%
O=C(CCl)N(c1ccccc1)c1ccccc1	-187%	0.045µM*	/	/	10µM*
CCC12CN3CC(CC)(CN(C1)C3c1c[nH]c3ccccc13)C2=O (configuration not stated)	/	/	/	-12%[46 µM]	/
Cc1nonc1C1CCCN1Cc1cn[nH]c1-c1ccc2c(c1)OCO2 (configuration not stated)	-17%	16µM*	/	/	?
COC(=O)c1c(C)oc(C)c1S(=O)(=O)N1CCCC1	0%[10 µM]	9%	/	/	-6%[9.22 µM]
COc1ccc(CCn2c(Br)nc3c2c(=O)[nH]c(=O)n3C)cc1	-12%	6%	13µM*	8%	1%
COc1ccc(S(=O)(=O)N(CC(=O)Nc2ccc3c(c2)OCO3)c2ccccc2OC)cc1	-13%	?	16µM*	?	18%[9.22 µM]
CC1(C)OC(C(O)(c2cc(F)c(F)c(F)c2)c2cc(F)c(F)c(F)c2)C(C(O)(c2cc(F)c(F)c(F)c2)c2cc(F)c(F)c(F)c2)O1 (configuration not stated)	-102%[10 µM]	9%[13.5 µM]	/	/	/
Cc1ccccc1-n1nnnc1Sc1nnnn1-c1ccccc1	-62%	25µM*	-1%	?	14µM*
CCOC(=O)c1c(C)oc2nc(C)nc(NCCCN3CCN(c4ccccc4OC)CC3)c12	/	/	/	-14%[46 µM]	/
CCSc1ccccc1C(=O)N1CCN(Cc2ccc3c(c2)OCO3)CC1	-2%[1.9 µM]	-8%	-13%	-10%	?
FC(F)(F)c1cccc(NC(=S)NNC(=S)Nc2cccc(C(F)(F)F)c2)c1	-2%[10 µM]	1.6µM*	/	/	-5%[9.22 µM]
N#Cc1c(NC(=O)c2ccccc2)sc2c1CCCCC2	-20%[10 µM]	?	?	-5%	12%
CSc1nc2nc3c(cc2c(=O)n1-c1ccc(C)cc1)COC(C)(C)C3	6%[10 µM]	/	/	/	9%[9.22 µM]
O=S(=O)(NCc1cc(-c2ccc(Cl)cc2)no1)c1ccccc1	31%	9%	-3%	-3%	11%
COc1ccc(NC(=S)N2CCC(C(=O)c3ccc(F)cc3)CC2)c(OC)c1	-37%	1%	/	2%[46 µM]	-11%
